According to PubChem BioAssay AID1347426 (Functional Genomics Laboratory (NCATS/FGL), 2020):
About 1,400 (4.5%) of roughly 31,000 sequences were called active. The entries come from a sample that favours actives as a whole. A number with no mark means an inactive call.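 How the source made its calls: active means median seed-adjusted z-score above 1 or below -1; inactive means the rest.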

Assay: Novel Modifiers of Survival Motor Neuron (SMN) Protein: Gene Identification via Genome-wide siRNA Screen;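 further: luminescence tracks full-length SMN protein made from the SMN2 reporter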
Details: HEK293T SMN2-luciferase reporter, siRNA knockdown, 72 h; actives lie on both sides
In short: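 Each of three siRNAs per gene is reverse-transfected (1 pmol) into reporter HEK293T cells whose luciferase output tracks SMN protein level. After 72 h culture, ONE-Glo luminescence is control-normalized, log10-transformed and MAD-standardized; Common Seed Analysis deprioritizes seed-driven hits.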

Sequence	median seed-adjusted z-score
GGUCGAAUGAUAAGGUGUATT against PTK2	-0.0806
GAGAUGAACGUGUAAAGAATT against CIR	-0.197
GCCCUGCAUUUGCGAUGAATT against ZNF169	0
CUACCGUAACAACCGAAAATT against SCN10A	-0.401
GCAUCAACUUUGUGCAUGATT against PLTP	1.09 (active)
UGCUGACCCUAAUCCCUUATT against ETV2	0
GGACUGAUUGGACUCCCAUTT against TNFRSF11A	-0.0833
GGUUGGUCUCCUCUUCAUATT against PSMD10	0.265
CCUUUAUGCCUGAUCCUCATT against SULT1C3	-0.731
GGUACGAAUGAAUACCUUUTT against PTPN4	-0.447
CAUCAUGACAUGUAUGAUUTT against PAFAH1B3	-0.381
CCGGGACAGUGACAUCAUATT against ENDOD1	-0.138
GAACUUUGUUACUAUCGAATT against PCDH9	0.165
GGUUGUAACUGCAAGAUCATT against TIMP3	-1.05 (active)
CACCUGAAGUAAAUCGGAUTT against SF3B14	-1.26 (active)
GGAGAGUGGUGAUCGGAUATT against MYOM3	-0.012
GAUCCGUUGGUGCAUGAAATT against ABHD2	-1.21 (active)
CCAAGAUGAGUAUAAAACATT against HRC	1.06 (active)
GAACCAGGAGAGAAUAGAATT against PDGFRL	0.0203
AAACAACUCGAUUUCGAAATT against PCDHB13	-0.293
CAUUCACCACAAUAGCUAUTT against GPR1	0.0609
AGUCCAAGGUGAUUACGCUTT against CPSF1	3.29 (active)

Sequence	median seed-adjusted z-score
GUAAAUCACCGGCUACAAATT against ITGA3	0
GCAACCACCAAGAGUUUGATT against KCNS1	-0.167
GCAUUGUCGUUGCAAUCGATT against CLCA1	0.015
GCACCGAGCUUUACAGUGUTT against LARP1	0.251
GACCCGCGAUUAAACCUCATT against CHST1	0.181
GCAACCUUCUAACUACGGUTT against HNRNPA2B1	1.33 (active)
GAUACAUGAAGGUAUACAATT against POLR3G	-0.485
CCCUGUCAUCUAUGCUCUATT against CNR2	0.33
CUGGCUACGUGAAUGUGCATT against ZDHHC12	-0.0312
GUGUUAUAACAAUCGAAGATT against CAPSL	-0.168
CAUUCGCAAAGGUAUCAUUTT against SLC20A2	-0.0546
GAGUAUCUCUGAAACCUCUTT against IL1A	1.12 (active)
GCAUCGUCACUGUCAUGAATT against ITPR3	-1.28 (active)
GAGACUAUAUCUACAUGAATT against SLITRK3	-0.564
CCAUGACACGGUCCUCCAATT against ICAM2	0.269
GCAUUGACUUGGGUGAAGATT against GPR101	-0.265
CGGGAGUGGUUUUCAGAGATT against APOC1	0
AGGUAGAAGAAAUGCAAUATT against PKIA	0.533
GGAGAUUCACGAGCUGCGATT against EGFL8	0.365
GCUCGAUCCCUGCAGAUUATT against LCOR	-0.0435
GGCACGUUUUACGACAGAATT against CHEK2	0.585
CAACUCCGUGGUUACCAAATT against PQBP1	-1.12 (active)

Sequence	median seed-adjusted z-score
GAGAGAAACUGUCAGAGUATT against RNF185	-0.388
UAAUCAAGCUGAAAACAGATT against TRYX3	2.3 (active)
GAGUCACUUCUAAUAAACATT against FOLR2	-0.0835
GAGAGAAAAGGGUCACAAATT against GPR61	0
CCCAGUUCCUGCUAUCUCATT against POU2F3	-1.53 (active)
GGAAUGCUAUGAUAGACGATT against GNAQ	-1.23 (active)
GCAACUCCAUGUUUCAUAATT against PRMT1	-0.596
GCUGAAUAUCUACACGGAATT against SLCO4A1	-0.0802
CCUGGACGAGUUUAUAAUATT against AP1S3	0.153
CGAUAUUUAUCCUUACCUATT against SLC9A2	-1.02 (active)
CAAUCUACCUAAUCAAGCUTT against ROD1	0.42
GGAUGGGCAUGUUGAGAGATT against NUDT9	0.277
GGAGAACUACCAGAACCUUTT against ZNF74	1.17 (active)
GAAACUAUAUCCACAUCAATT against GIPR	0.475
GGAGUGACCGGAAACAUCATT against PRKCD	-0.236
GCCGUUACCAUGGAACUUUTT against GSPT2	0.846
CCUCGACCUGGUCACUUUATT against TRMU	0.0312
ACAAAAAGGGCAUACAUUATT against S100A7A	0.212
GCUUGUUCGGCUACACGAATT against CYP8B1	0
GGAUGUGGUAGUACAGAAATT against PSMD2	-1.44 (active)
GAGACCUAAUGUUUCAUAUTT against PRKCI	0.386
GGCUAAUCGUGAACCGGAATT against DOCK8	0.243

Sequence	median seed-adjusted z-score
GCAAGAGAGUCUCAAAUUUTT against EVX1	1 (active)
GGAGUAACCUGGAUGAGGATT against C3	0.0281
CCUCGAUUCUUAAAGACGATT against RELN	0.207
GGAUUUCGAUUGCAUCAUUTT against LGI1	-0.19
GCAUCGACCGGGUUUAUGATT against KARS	-0.152
GGACUGAGCUUCUCAAUGUTT against FOLR1	-1.31 (active)
CCAGUUCGCUAUCACCAAATT against MATN1	-0.271
GCAGCAUUAUAGUCGUAUUTT against PRSS7	0.0614
GGAACAAAGACUAAAAACATT against TUBB6	0.63
GCAACUUCGUGAGAUUACATT against COLEC12	-1.04 (active)
GCUCAAUUGUCGAUCUUUATT against ERO1LB	0.565
GGAACUUGGUUGUAGAGCUTT against SVIL	0.0852
GAAGCUACGUUGACUAUUUTT against HRC	1.06 (active)
CAUCCACACUUCUCCAGAATT against HK1	-0.129
AGAGCGAGCCUUUGCUGAUTT against DAD1	-0.45
CUAGGAAGAUAAUACCAGATT against BTRC	-0.0819
UCUGGCUUAUUAUAACUAUTT against ACOT2	0.578
CCAUCUCCUCUGAAACGUATT against RREB1	-0.414
CAACUUCUCCGUAGCAGAATT against AKT2	0
CCUCAAUACUCCGCAAAUATT against NMNAT2	-1.58 (active)
GCUCGUAGUUGGGAUAACATT against FRAP1	-1.02 (active)
CAGCAUACAUGUUUAGUGATT against TRPC6	-0.527

Sequence	median seed-adjusted z-score
UGUGGAGAAUGACUACAUATT against SPRY4	-1.23 (active)
GGACUGUCAAUCUUAGAUATT against GRK4	-0.267
CGGGUAAACUAUGAGCUGATT against ADCY2	0.173
ACUUAGUCAUCAUCAAGUATT against GK	-0.474
GCCUUACAACUCUAAUGAATT against ZNF519	0.0162
GCUUAAUGGUGUCCCGUAATT against PCCA	0
GAAGUUCGGUCGAACCACATT against CST5	0.466
GGAUGAUCAUGAGCGGCAATT against PHKG1	-0.153
CGAGAUAACUACUGCCGAUTT against PCOLCE2	-1.15 (active)
CGAUAGUGAGUAUAUCAGUTT against ZMYND8	-0.065
GAAUUGGAAGAAGAUAUCATT against RHOBTB3	0.256
ACUUUGCUCCUACUAUUCATT against NEGR1	0.194
GCCUCCCACUACUUUGAAATT against IL2RB	0.333
GAUACUCAGAAGUUGAUAATT against MYSM1	-0.116
GCCUUUUACGCAAACAUGUTT against P2RY8	-0.136
GGAUGAAGAACGAAUGGUATT against ENDOD1	-0.138
ACAAAAUUGCUACAUCAAATT against ECHDC1	0.554
GGGAUUCCAUUGACCAGAATT against PLCG2	0
GGACUGUACAACACUCUGATT against TGFB3	-0.354
UCAUGUGCCUGGAAAUUAATT against AIRE	0.308
AGACGAUCCGGGUAAAGUUTT against LSM7	-0.45
